# Experimental data from paper PMC7862700, “An all-to-all approach to the identification of sequence-specific readers for epigenetic DNA modifications on cytosine”.
# Key:
# Assay in all cases: DAPPL (digital affinity profiling via proximity ligation, sequencing); 10 mM Tris-HCl pH 7.5, 50 mM NaCl, 1 mM DTT, 4% glycerol, room temperature, 30 min; GST-TFs on glutathione beads, 16-mer random dsDNA library, 0.1% formaldehyde crosslink after washing; high values mean tight binding
# Conditions in all cases: protein: recombinant; tags: N-terminal GST; dsDNA, one strand shown
# [1] = molecular target: T1, FLI1 (Homo sapiens, UniProt Q01543 1-452)
# T1 sequence: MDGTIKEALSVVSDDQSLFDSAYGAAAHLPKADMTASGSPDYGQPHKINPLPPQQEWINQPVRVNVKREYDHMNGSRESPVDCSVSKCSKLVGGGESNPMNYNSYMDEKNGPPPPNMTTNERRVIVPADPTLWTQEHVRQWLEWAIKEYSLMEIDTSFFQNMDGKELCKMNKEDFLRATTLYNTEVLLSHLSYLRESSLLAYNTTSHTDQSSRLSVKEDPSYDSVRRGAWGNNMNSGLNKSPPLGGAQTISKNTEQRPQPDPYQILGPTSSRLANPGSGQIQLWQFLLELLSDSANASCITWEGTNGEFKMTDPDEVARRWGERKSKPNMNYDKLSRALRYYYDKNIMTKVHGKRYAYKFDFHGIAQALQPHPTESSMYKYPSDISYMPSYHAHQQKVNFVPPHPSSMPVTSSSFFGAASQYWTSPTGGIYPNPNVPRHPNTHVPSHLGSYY
# How it was run: (§1)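 Human transcription factors fused to GST were expressed in yeast, captured on glutathione beads, given DNA barcodes and pooled with a GST-only negative control. Pools were incubated with 200 nmole of a 16-mer random double-stranded DNA library in Tris/NaCl/DTT/glycerol buffer at room temperature for 30 min. They were then washed, crosslinked with 0.1% formaldehyde, proximity-ligated (BsaI/T4 ligase, 1 h, 37 °C), PCR-amplified and sequenced on an Illumina NextSeq500. Binding signal is each 6-mer's read frequency for a factor divided by its frequency for the GST control.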
# [2] = molecular target: T2, ELK1 (Homo sapiens, UniProt P19419 1-428)
# T2 sequence: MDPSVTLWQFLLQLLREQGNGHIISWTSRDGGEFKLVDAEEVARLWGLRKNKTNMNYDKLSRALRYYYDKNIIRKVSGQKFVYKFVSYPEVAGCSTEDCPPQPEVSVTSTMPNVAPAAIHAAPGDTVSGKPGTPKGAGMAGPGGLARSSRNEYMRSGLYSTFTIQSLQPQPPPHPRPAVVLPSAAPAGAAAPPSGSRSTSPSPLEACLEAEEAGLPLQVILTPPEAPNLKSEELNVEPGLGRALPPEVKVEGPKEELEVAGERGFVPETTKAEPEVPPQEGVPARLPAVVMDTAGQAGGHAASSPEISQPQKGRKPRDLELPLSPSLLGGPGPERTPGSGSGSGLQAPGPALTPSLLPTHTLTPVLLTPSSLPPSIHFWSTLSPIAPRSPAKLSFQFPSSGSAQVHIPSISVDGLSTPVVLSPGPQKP
# How it was run: as §1
# [3] = molecular target: T3, GABPA (Homo sapiens, UniProt Q06546 1-454)
# T3 sequence: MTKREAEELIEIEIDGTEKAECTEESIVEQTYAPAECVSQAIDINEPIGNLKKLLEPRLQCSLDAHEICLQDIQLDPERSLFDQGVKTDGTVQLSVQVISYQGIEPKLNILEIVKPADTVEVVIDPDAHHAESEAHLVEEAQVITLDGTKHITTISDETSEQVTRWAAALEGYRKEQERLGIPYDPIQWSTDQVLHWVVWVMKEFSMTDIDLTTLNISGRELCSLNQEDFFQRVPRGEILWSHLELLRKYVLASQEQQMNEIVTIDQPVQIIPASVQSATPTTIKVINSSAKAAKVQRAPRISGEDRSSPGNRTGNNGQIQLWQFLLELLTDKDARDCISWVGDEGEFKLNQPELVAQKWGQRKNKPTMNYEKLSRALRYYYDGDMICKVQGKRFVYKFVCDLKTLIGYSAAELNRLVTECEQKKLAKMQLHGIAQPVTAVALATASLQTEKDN
# How it was run: as §1
# [4] = molecular target: T4, ERG (Homo sapiens, UniProt P11308 1-479)
# T4 sequence: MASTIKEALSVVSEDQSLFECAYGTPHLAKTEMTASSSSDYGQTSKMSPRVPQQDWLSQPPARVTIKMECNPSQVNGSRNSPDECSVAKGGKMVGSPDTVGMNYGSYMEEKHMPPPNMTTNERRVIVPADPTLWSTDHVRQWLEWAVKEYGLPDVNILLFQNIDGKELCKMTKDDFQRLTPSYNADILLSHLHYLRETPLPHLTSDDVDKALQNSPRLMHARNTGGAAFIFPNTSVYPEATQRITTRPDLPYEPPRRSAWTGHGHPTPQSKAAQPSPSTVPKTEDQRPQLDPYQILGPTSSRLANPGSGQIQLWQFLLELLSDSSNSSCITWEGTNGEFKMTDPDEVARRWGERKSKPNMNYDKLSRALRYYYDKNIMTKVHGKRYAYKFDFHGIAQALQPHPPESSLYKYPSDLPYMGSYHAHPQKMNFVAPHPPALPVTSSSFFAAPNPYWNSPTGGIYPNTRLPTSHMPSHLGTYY
# How it was run: as §1
# [5] = molecular target: ELF1 (Homo sapiens, UniProt P32519 1-619)
# How it was run: as §1
# [6] = molecular target: T5, SPIC (Homo sapiens, UniProt Q8N5J4 1-248)
# T5 sequence: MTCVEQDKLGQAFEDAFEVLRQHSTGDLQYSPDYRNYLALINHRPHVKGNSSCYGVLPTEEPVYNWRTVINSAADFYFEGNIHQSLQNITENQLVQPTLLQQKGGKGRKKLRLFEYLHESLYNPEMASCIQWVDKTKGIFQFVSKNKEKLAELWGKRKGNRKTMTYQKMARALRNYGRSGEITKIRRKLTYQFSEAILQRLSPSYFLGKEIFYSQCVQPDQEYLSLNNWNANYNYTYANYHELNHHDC
# How it was run: as §1
# [7] = molecular target: ELF4 (Homo sapiens, UniProt Q99607 1-663)
# How it was run: as §1
# [8] = molecular target: T6, ELK4 (Homo sapiens, UniProt P28324-2 1-405)
# T6 sequence: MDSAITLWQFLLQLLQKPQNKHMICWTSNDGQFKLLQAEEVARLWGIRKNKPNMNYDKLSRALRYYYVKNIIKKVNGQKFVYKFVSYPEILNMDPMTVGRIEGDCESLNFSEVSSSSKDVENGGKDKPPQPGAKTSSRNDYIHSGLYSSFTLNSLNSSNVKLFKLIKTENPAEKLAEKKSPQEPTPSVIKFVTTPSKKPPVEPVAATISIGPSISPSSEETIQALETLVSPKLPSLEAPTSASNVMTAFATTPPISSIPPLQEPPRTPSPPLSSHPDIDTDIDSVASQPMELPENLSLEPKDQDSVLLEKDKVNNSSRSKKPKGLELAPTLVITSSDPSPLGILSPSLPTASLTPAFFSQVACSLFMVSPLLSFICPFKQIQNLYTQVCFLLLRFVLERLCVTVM
# How it was run: as §1
# [9] = molecular target: T7, ELF3 (Homo sapiens, UniProt P78545 1-371)
# T7 sequence: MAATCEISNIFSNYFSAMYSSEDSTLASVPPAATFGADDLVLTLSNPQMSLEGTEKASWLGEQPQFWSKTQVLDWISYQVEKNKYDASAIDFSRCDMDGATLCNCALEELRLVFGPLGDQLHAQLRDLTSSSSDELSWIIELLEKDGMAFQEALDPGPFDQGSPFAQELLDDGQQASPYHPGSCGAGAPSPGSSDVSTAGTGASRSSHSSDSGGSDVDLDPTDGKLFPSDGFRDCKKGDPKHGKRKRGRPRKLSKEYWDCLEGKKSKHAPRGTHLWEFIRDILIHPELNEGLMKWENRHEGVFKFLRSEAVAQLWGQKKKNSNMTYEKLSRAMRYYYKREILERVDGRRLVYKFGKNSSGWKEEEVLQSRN
# How it was run: as §1
# [10] = molecular target: T8, ERF (Homo sapiens, UniProt P50548 1-548)
# T8 sequence: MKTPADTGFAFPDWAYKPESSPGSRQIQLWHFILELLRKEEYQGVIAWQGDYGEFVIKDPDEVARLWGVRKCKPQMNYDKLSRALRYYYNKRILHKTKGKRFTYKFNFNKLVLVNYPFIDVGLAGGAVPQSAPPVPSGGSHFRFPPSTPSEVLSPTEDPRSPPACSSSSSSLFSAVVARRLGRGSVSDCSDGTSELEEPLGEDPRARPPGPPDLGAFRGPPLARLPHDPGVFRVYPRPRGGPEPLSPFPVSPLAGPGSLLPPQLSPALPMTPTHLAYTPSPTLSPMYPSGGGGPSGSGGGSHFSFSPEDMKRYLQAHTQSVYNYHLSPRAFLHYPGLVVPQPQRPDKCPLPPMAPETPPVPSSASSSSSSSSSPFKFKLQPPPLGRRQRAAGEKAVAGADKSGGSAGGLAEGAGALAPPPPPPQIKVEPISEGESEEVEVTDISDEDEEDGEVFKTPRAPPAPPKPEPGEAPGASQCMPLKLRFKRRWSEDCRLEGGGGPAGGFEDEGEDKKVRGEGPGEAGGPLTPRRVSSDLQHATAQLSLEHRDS
# How it was run: as §1
# [11] = molecular target: T9, ETV3L (Homo sapiens, UniProt Q6ZN32 1-361)
# T9 sequence: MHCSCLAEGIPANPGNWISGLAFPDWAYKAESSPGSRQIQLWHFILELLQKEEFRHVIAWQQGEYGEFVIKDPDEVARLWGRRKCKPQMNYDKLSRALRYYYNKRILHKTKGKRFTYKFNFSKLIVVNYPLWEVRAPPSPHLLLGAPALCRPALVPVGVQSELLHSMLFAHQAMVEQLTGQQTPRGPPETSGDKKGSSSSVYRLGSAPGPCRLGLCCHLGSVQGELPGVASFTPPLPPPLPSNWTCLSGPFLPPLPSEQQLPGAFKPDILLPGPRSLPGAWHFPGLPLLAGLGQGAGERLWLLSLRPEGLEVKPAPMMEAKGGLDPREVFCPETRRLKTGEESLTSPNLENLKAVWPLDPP
# How it was run: as §1
# [12] = molecular target: T10, ETS2 (Homo sapiens, UniProt P15036 1-469)
# T10 sequence: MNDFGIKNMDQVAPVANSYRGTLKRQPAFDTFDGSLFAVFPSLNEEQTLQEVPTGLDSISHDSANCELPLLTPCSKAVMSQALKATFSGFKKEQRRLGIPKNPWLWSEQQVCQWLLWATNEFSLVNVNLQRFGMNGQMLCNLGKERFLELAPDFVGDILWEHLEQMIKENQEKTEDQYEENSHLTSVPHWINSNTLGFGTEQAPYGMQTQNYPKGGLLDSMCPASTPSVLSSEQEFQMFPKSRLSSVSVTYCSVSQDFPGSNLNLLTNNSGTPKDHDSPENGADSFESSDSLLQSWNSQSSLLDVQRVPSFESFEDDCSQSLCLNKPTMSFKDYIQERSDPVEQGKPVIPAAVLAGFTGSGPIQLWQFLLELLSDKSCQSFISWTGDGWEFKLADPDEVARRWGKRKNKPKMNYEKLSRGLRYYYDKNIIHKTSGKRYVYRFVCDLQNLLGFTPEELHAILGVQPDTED
# How it was run: as §1
# [13] = molecular target: T11, ETV3 (Homo sapiens, UniProt P41162-2 1-143)
# T11 sequence: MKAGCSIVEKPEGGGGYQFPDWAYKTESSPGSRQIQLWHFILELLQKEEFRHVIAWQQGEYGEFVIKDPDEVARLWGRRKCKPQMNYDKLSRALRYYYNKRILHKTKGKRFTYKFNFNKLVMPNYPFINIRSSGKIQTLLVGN
# How it was run: as §1
# [14] = molecular target: ETV6 (Homo sapiens, UniProt P41212 1-452)
# How it was run: as §1
# Chain of ETV6 (P41212 whole entry): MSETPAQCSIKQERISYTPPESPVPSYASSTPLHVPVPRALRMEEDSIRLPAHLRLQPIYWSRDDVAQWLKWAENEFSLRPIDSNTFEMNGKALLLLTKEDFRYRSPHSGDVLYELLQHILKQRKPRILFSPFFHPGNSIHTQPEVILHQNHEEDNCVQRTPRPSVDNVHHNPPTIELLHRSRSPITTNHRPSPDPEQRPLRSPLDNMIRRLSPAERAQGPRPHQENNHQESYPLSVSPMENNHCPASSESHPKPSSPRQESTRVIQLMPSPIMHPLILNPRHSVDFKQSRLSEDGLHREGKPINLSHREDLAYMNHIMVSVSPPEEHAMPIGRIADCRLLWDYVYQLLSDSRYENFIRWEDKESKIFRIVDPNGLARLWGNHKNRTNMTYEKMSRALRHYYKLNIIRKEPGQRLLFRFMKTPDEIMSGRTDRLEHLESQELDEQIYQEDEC
# Chain of ELF1 (P32519 whole entry): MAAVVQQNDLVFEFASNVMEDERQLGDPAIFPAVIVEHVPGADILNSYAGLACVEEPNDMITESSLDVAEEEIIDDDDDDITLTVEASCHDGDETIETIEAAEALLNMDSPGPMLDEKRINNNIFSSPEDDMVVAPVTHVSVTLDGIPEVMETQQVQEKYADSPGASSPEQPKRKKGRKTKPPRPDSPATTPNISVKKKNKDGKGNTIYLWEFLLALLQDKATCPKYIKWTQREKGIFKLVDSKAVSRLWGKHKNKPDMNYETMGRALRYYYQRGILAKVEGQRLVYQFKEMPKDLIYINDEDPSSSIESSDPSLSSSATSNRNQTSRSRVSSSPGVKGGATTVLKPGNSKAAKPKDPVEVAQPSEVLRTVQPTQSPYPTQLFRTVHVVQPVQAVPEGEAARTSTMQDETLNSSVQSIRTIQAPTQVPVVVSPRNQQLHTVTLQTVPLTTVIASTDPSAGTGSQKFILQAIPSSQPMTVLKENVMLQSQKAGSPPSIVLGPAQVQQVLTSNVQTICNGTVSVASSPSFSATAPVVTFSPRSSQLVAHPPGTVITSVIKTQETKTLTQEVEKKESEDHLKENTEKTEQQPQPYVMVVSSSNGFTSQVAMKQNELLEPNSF
# Chain of ELF4 (Q99607 whole entry): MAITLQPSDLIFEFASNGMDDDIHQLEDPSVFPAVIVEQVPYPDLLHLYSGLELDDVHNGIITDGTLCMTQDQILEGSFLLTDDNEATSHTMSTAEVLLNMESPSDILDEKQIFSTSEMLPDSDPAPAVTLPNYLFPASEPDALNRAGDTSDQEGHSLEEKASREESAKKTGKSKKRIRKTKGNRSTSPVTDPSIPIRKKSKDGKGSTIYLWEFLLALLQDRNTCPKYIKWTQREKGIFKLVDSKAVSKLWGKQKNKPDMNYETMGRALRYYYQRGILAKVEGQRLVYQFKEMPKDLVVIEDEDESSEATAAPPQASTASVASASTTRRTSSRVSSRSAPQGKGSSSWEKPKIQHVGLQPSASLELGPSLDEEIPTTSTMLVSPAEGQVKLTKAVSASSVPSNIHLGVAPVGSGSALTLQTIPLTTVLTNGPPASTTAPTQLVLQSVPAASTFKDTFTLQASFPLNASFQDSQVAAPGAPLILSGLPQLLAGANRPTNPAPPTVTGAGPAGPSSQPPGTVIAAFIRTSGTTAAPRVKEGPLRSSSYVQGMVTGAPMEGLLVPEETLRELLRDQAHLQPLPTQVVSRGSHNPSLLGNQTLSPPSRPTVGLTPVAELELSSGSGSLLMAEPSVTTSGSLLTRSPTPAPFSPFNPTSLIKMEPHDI
sequence,measurement,setting,value
GCCCGA,binding signal,[1],"1.12 fold enrichment (6-mer frequency, TF over GST control)"
same,binding signal,[2],"1.01 fold enrichment (6-mer frequency, TF over GST control)"
same,binding signal,[3],"1.02 fold enrichment (6-mer frequency, TF over GST control)"
same,binding signal,[4],"1.01 fold enrichment (6-mer frequency, TF over GST control)"
same,binding signal,[5],"1.14 fold enrichment (6-mer frequency, TF over GST control)"
same,binding signal,[6],"1.11 fold enrichment (6-mer frequency, TF over GST control)"
same,binding signal,[7],"1.02 fold enrichment (6-mer frequency, TF over GST control)"
same,binding signal,[8],"1.1 fold enrichment (6-mer frequency, TF over GST control)"
same,binding signal,[9],"1.21 fold enrichment (6-mer frequency, TF over GST control)"
same,binding signal,[10],"1.05 fold enrichment (6-mer frequency, TF over GST control)"
same,binding signal,[11],"1.01 fold enrichment (6-mer frequency, TF over GST control)"
same,binding signal,[12],"1.08 fold enrichment (6-mer frequency, TF over GST control)"
same,binding signal,[13],"1.04 fold enrichment (6-mer frequency, TF over GST control)"
same,binding signal,[14],"1.07 fold enrichment (6-mer frequency, TF over GST control)"
